# Results filed as inconclusive are left out. Calls of active or inactive are those of the source. Calls follow the shape of the dose curve; as a rule, active = well fitted cell-killing curve with a large enough effect; inconclusive = small, poorly fitted or top-dose-only effect; inactive = flat fitted curve, though single readings scatter.
# Test: qHTS of pediatric cancer cell lines to identify multiple opportunities for drug repurposing: Primary screen for BT-12 cells (AID 1347101); also: nearly all actives have a fitted effect of over 25% in size
# Conditions: BT-12 viability, CellTiter-Glo luminescence, 48 h; series mostly up to 57.3 µM; activity change, negative = cytotoxic: at the top concentration
# Source text: Drug repurposing or repositioning has been offered as a strategy for drug development in oncology programs. This approach has special potential for childhood cancers and other rare or orphan diseases, where the expected return on new drug development has been a disincentive to pharmaceuticals.
# In this project we exploit the poly-pharmacology of drugs to discover new indications via phenotypic screening of a panel of 19 well-characterized cell lines derived from solid tumors seen in children and adolescents. The goal is to identify approved drugs with previously unrecognized anticancer properties that has the potential to reveal new mechanisms and biological processes involved in carcinogenesis or drug resistance. We employed a titration-based paradigm (quantitative high-throughput screening or qHTS), where all compounds were tested at multiple concentrations for their effect on cell viability. Concentration-response curves (CRCs) were derived directly from the primary screen, and both potency and efficacy values were used to identify compounds with robust bioactivity profiles. We screened the NIH Chemical Genomics Center (NCGC) Pharmaceutical Collection (NPC) and Mechanism Interrogation Plate (MIPE) small molecule collections of approved and investigational compounds against these cell lines; and measured metabolically active cells after 48 hours of compound treatment as a proxy for cell viability.
# Assay Submitter: Nathalia J. Martinez, National Center for Advancing Translational Sciences, National Institutes of Health, Rockville, MD, USA; email: natalia.martinez@nih.gov
# [1] Shen, M et al. Quantitative high-throughput phenotypic screening of pediatric cancer cell lines identifies multiple opportunities for drug repurposing. Oncotarget 2017 Dec 19;9(4):4758-4772. PMID 29435139.
# The cells were obtained from University of North Carolina (UNC), Pediatric Preclinical Testing Program (PPT), and Coriell Institute (CI).
# qHTS cell viability assay:
# Cells were assayed in growth media at a density of 500-1,000 cells/well. Five microliters of cells were dispensed into 1,536-well, white, solid-bottom, TC-treated plates (Greiner Bio One) using a multidrop dispenser and incubated at 37 degrees C, 5% CO2, under a humidified atmosphere for 5 hours. Twenty-three nanoliters of compounds and controls (neutral control DMSO or positive control bortezomib at final concentration of 2.3 µM) were subsequently transferred by Kalypsys pintool. For primary screens, the MIPE collection was tested at 11-point dilutions (final concentrations range from 0.78 nM to 46 µM) and the NPC collection at 8-point dilutions (final concentrations range from 0.59 nM to 46 µM). Compounds tested in follow-up screens were assayed at 11-point dilutions. Cells were incubated for 48 hours, followed by addition of 3 µL of CellTiter-Glo (Promega). After a 15 min incubation at room temperature, samples were analyzed for luminescence intensity using a ViewLux High-throughput CCD imager equipped with clear filters.
# Potency is read from the fitted curve at half-maximal effect.
Compound,"activity change, negative = cytotoxic",Potency
Cc1coc2ccccc2c1=O,14.6% (inactive),–
CC(=O)Oc1ccc(C2(c3ccc(OC(C)=O)cc3)Oc3ccccc3NC2=O)cc1,–,19.5 µM (active)
O=C(CCCl)NCCc1ccccc1,2.24% (inactive),–
CCc1cc2cc(OC)c(OC)cc2c(Cc2ccccc2)n1,-0.2% (inactive),–
CCN(CC)CC(=O)OCC(=O)[C@@]1(O)CC[C@H]2[C@@H]3CCC4=CC(=O)CC[C@]4(C)[C@H]3[C@@H](O)C[C@@]21C,4.38% (inactive),–
Cc1cnc(NS(=O)(=O)c2ccc(N)cc2)nc1,17.3% (inactive),–
COc1cc(C(=O)NC2CCCNC2)cc(OC)c1OC (stereo not given),9.4% (inactive),–
Cc1ccc(C(C)OC(=O)C2(C)CCC(C(=O)O)C2(C)C)cc1 (stereo not given),9.76% (inactive),–
O=C(O)c1cn(C2CC2)c2cc(Cl)c(F)cc2c1=O,-0.861% (inactive),–
OC[C@]1(O)OC[C@@H](O)[C@H](O)[C@@H]1O,5.84% (inactive),–
Nc1ccc([N+](=O)[O-])c(C(F)(F)F)c1,-4.48% (inactive),–
C[C@H]1C[C@H]2[C@@H]3CCC4=CC(=O)C=C[C@]4(C)[C@H]3C(=O)C[C@]2(C)[C@@]1(O)C(=O)CO,8.49% (inactive),–
COc1ccc(/C(C)=C/C(=O)O)c(OC)c1,10.1% (inactive),–
Cc1ccc(O)cc1,9.94% (inactive),–
CCN(CC)CCN,3.66% (inactive),–
Cc1ccc(C(=O)C(=O)O)cc1C,1.31% (inactive),–
CCn1ccc(NS(=O)(=O)c2ccc(N)cc2)nc1=O,6.6% (inactive),–
CC(C)=CCC/C(C)=C/CC/C(C)=C/CCC(=O)OC/C=C(\C)CCC=C(C)C,11.4% (inactive),–
CN(C)[C@@H]1C(=O)C(C(N)=O)=C(O)[C@@]2(O)C(=O)C3=C(O)c4c(O)cccc4C[C@H]3C[C@@H]12,–,17.4 µM (active)
Cc1c(N)cccc1C(F)(F)F,12.5% (inactive),–

Compound,"activity change, negative = cytotoxic",Potency
Fc1ccc(C(c2ccc(F)cc2)N2CCNCC2)cc1,-1.05% (inactive),–
O=C1NCCN1CCN1CCC(c2cn(-c3ccc(F)cc3)c3ccc(Cl)cc23)CC1,–,8.71 µM (active)
O=C1CCCc2c(O)cccc21,-7.86% (inactive),–
C[C@@H](O[C@H]1OCCN(Cc2n[nH]c(=O)[nH]2)[C@H]1c1ccc(F)cc1)c1cc(C(F)(F)F)cc(C(F)(F)F)c1,–,15.5 µM (active)
Cc1cc(O)c(C)c(C)c1O,13.9% (inactive),–
N#CC1(c2ccc(F)cc2)CCC(=O)CC1,-7.12% (inactive),–
CO[C@@H]1[C@@H](OC)[C@H](C)[C@@](O)(CC(=O)O)O[C@H]1[C@H](C)[C@H]1O[C@@]2(CC[C@@](C)([C@H]3CC[C@@](C)([C@@H]4O[C@@H]([C@H]5O[C@](C)(O)[C@H](C)C[C@@H]5C)C[C@@H]4OC4C[C@H](OC)[C@@H](OC)[C@H](C)O4)O3)O2)C[C@H](O)[C@H]1C (stereo not given in full),–,0.347 µM (active)
CC(C)NCCCC1(C(N)=O)c2ccccc2-c2ccccc21,-2.06% (inactive),–
CCCC(=O)Nc1ccc(O)c(C(C)=O)c1,11.3% (inactive),–
CCOc1ccc(NS(=O)(=O)c2ccc(N)cc2)nn1,9.28% (inactive),–
O=C1NC(c2ccccc2)(c2ccccc2)C(=O)N1COP(=O)(O)O,9.8% (inactive),–
CC(C(O)c1ccccc1)N(C)CCOC(c1ccccc1)c1ccccc1 (stereo not given),–,21.9 µM (active)
CCN(CC)CC(=O)Oc1ccc(NC(C)=O)cc1,9.8% (inactive),–
CC1CC(=O)NN=C1c1ccc(NCC(C)(C)NCC(O)COc2cc(Cl)ccc2C#N)cc1 (stereo not given),-11.9% (inactive),–
O=C(O)CCC(=O)OC[C@@H](NC(=O)C(Cl)Cl)[C@H](O)c1ccc([N+](=O)[O-])cc1,-3.01% (inactive),–
CC(C)(C)C1CCC(CC2=C(O)c3ccccc3C(=O)C2=O)CC1 (stereo not given),–,24.6 µM (active)
CC1(C)OC(=O)Nc2ccc(Br)cc21,9.06% (inactive),–
CCC(CN)=C(c1ccccc1)c1ccccc1,-1.45% (inactive),–
CCCCCCn1c(=O)c2c(ncn2C)n(C)c1=O,-7.1% (inactive),–
CN1CCC(=C2c3ccccc3CCc3cccnc32)CC1,1.75% (inactive),–

# — PubChem BioAssay (NCATS)
